These results are taken from the supplement of paper PMC13380429.

In assay [1] the test system is Vero E6 infected with SARS-CoV-2. Nature of the assay: morphology score (similarity to uninfected cells); higher = more like uninfected cells. To be noted: 24 h.
For assay [2] the test system is unchanged. Nature of the assay: SARS-CoV-2 infection rate relative to infected DMSO; higher = more infection, active = 60 or less. Particulars: 24 h.

In assay [1], `CN/C(=N\c1ccc(C2=NNC(=O)CC2C)cc1)NC#N` (centres undefined) [siguazodan] (10 µM) returned a morphology score of 0.0721. Also, the SARS-CoV-2 infection rate in assay [2] was 109% (inactive).
On to `CN(C)CCOC1=Cc2ccccc2Sc2ccc(Cl)cc21` [zotepine] (0.833333 µM), for which the morphology score in assay [1] was found to be 0.061. Moreover, the SARS-CoV-2 infection rate in assay [2] is 106% (inactive).
In assay [1], `O=c1c(-c2ccc(O)cc2)coc2c([C@@H]3O[C@H](CO)[C@@H](O)[C@H](O)[C@H]3O)c(O)ccc12` [kakonein] (10 µM) registered a morphology score of -0.0186. In addition, the SARS-CoV-2 infection rate in assay [2] is 103% (inactive).
Turning to `CCCCc1nc(C)c(CC(=S)N(C)C)c(=O)n1Cc1ccc(-c2ccccc2-c2nnn[nH]2)cc1` [fimasartan] (10 µM), in assay [1], the morphology score was 0.0951. Also, the SARS-CoV-2 infection rate in assay [2] was 112% (inactive).
In assay [1], `CN(C)C(=N)NC(=N)N` [metformin] (10 µM) had a morphology score of -0.00931. For the same compound, in assay [2], the SARS-CoV-2 infection rate is 108% (inactive).
Compound `CC(C)(CCCCCC(O)CCCCCC(C)(C)C(=O)O)C(=O)O` [bempedoic-acid] (10 µM) yielded a morphology score in assay [1] of 0.0218. Also, the SARS-CoV-2 infection rate in assay [2] is 110% (inactive).
On the same counts, the results for `CCNC(=O)c1noc(-c2cc(C(C)C)c(O)cc2O)c1-c1ccc(CN2CCOCC2)cc1` (0.833333 µM) are 0.0632 and 94% (inactive).
